Tau fluor cs – counter-screen for tau fibril formation inhibitors; tau K18 P301L Alexa594 fluorescence, heparin fibrillization; Potency, µM (highest dose often 57.7 µM); 0.93% of 280,000 active; AID 1463; also: nearly all actives have a fitted effect of over 55% in size
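Human tau K18 P301L (15 uM unlabeled, 0.24 uM Alexa 594-labeled) in 100 mM sodium acetate pH 7 with 20 uM heparin, 6 hr at 37 C. ThT 30 uM added, 1 hr ambient; Alexa 594 FP and total fluorescence read at 555/632 nm.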
TexasRed fluor – counter-screen for TRb-SRC2 inhibitors: fluorescence interference | TRb/SRC2 Texas Red total fluorescence interference | Potency, µM (top dose mostly 106 µM) | 0.29% of 280,000 active; active = well fitted curve in either direction with a large enough effect; inconclusive = small, poorly fitted or top-dose-only effect
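Human TRβ ligand-binding domain (0.6 uM) and Texas Red SRC2 peptide (20 nM) in Tris buffer with 1 uM T3 and 5% DMSO were incubated with pinned compound for 5 hr at ambient temperature. Total fluorescence was computed as S + 2P (555/632 nm).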
TRb SRC2 PPI – inhibitors of human thyroid hormone receptor beta-SRC2 interaction. P10828. Potency, µM (series often up to 106 µM), hits mostly inhibitors. AID 1469. 0.065% of 280,000 active. TRbeta-SRC2 peptide binding, fluorescence polarization; receptor liganded with 1 µM T3; also: nearly all actives have a fitted effect of over 50% in size
Target sequence (P10828 whole entry, looked up): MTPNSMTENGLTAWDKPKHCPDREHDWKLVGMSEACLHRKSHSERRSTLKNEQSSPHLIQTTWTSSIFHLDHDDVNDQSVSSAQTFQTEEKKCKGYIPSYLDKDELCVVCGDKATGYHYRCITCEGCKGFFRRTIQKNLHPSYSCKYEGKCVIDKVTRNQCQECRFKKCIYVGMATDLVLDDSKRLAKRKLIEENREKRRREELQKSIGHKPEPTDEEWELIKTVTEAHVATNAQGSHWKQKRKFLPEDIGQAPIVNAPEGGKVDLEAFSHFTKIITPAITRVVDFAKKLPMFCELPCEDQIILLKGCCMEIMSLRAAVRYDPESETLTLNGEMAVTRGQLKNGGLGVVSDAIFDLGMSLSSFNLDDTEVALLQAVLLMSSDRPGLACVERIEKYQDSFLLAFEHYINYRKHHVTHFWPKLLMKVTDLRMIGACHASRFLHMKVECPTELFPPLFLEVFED
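Compounds were added to 0.6 uM TRb ligand-binding domain and 20 nM Texas Red-labeled SRC2 peptide in Tris buffer containing 1 uM T3, incubated 5 hr at ambient temperature, then read by fluorescence polarization.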
Tau fibril ThT – tau fibrillization inhibition (ThT binding); P10636; recombinant tau K18 P301L, heparin-induced fibrillization, ThT fluorescence; Potency, µM (series often up to 57.4 µM), most hits filed as inhibitors; 2.1% of 270,000 active; AID 1460; also: nearly all actives have a fitted effect of over 55% in size
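Fibril formation assay: tau K18 P301L at 15 uM with trace Alexa 594 label, heparin inducer 20 uM, pH 7 sodium acetate buffer, 37 C for 6 hr; endpoint ThT signal.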
KDM4E inh – blocks human JMJD2E demethylase activity | B2RXH2 | JMJD2E catalytic domain, FDH-coupled NADH fluorescence (FDH is formaldehyde dehydrogenase) | Potency, µM (top dose mostly 57.1 µM), hits mostly inhibitors | 1.6% of 230,000 active; active = well fitted inhibition curve with a large enough effect, not every such curve was filed as active; inconclusive = small, poorly fitted or top-dose-only effect, or another doubt; inactive = no such curve, though single readings can be large or run the other way; also: nearly all actives have a fitted effect of over 50% in size
Target sequence (B2RXH2 1-337 limits assumed): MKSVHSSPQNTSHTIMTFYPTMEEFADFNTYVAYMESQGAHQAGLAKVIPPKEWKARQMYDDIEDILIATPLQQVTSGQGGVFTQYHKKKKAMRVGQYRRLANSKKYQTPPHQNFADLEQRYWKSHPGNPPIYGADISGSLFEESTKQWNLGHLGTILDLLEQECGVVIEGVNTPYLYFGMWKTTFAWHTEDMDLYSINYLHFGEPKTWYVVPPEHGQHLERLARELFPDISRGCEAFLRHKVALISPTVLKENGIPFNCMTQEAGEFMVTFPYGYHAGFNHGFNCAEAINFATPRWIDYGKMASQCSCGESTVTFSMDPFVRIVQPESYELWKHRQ
Tau FP inhib – tau fibrillization inhibition (FP). P10636. K18 P301L tau heparin fibrillization, Alexa594 FP, 6 h. Potency, µM (series often up to 57.7 µM), most hits filed as inhibitors. 0.39% of 280,000 active. AID 1468; also: nearly all actives have a fitted effect of over 55% in size
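Human K18 P301L fragment (15 uM unlabeled plus 0.24 uM Alexa 594-labeled) in 100 mM sodium acetate pH 7 with compound, aggregation induced by 20 uM heparin for 6 hr at 37 C. ThT (30 uM) added for 1 hr, then Alexa 594 FP read.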
Of the large screens only hits and unclear results are named; the others gave an inactive call; [ ] = dose if it differs, or a comment. Most compounds without a hit are left out; they make up all but 3.5% or so of the library. Unless noted, calls follow the shape of the dose curve; as a rule, active = well fitted curve in the direction sought with a large enough effect; inconclusive = small, poorly fitted or top-dose-only effect, or another doubt; inactive = no such curve, though single readings can be large; an effect the other way counts as inactive or inconclusive.

CC(C)=CCC1=C(O)c2ccccc2C(=O)C1=O	Tau fluor cs inconclusive, Tau fibril ThT 28µM, KDM4E inh inconclusive, Tau FP inhib inconclusive
COc1ccc(C(=O)N(CCCO)C(C)C(=O)NC2CCCCC2)cc1OC (configuration not stated)	none
COc1ccc(/C=C/C(=O)Nc2ccc3nc4n(c(=O)c3c2)CCCC4)cc1OC	Tau fibril ThT inconclusive (no result: KDM4E inh)
COc1ccc(-n2nnnc2SCC(=O)c2ccc(O)c(O)c2)cc1	KDM4E inh 11.2µM
COc1cccc(/C=N/Nc2nc(Nc3ccccc3)nc(-n3nc(C)cc3C)n2)c1O	Tau fluor cs inconclusive, Tau fibril ThT inconclusive, KDM4E inh 20µM
Cc1ccc(S(=O)(=O)c2[nH]c(-c3ccccc3)nc2SCC(=O)O)cc1	TexasRed fluor inconclusive (no result: KDM4E inh)
CCSc1ncc(/C=N/Nc2ccccc2)n1C	Tau fluor cs inconclusive, Tau fibril ThT 4.5µM, Tau FP inhib inconclusive
COc1cccc(CNC(=O)c2cccc(-n3c(C)nc4cccnc43)c2C)c1	none (no result: KDM4E inh)
CC(C)(C)c1nnc(N/N=C/c2ccccc2O)n(N)c1=O	KDM4E inh 28µM
CCC(=O)NCCc1nc2ccccc2n1CC(=O)c1ccccc1	none
O=C(N/N=C/c1c[nH]c2ccccc12)c1ccn(Cc2ccc(Cl)cc2Cl)n1	Tau fluor cs 13µM[quencher], Tau fibril ThT inconclusive
COc1ccc(CC(=O)N2CCN=C2SCc2ccc([N+](=O)[O-])cc2)cc1	Tau fibril ThT inconclusive
Cc1cc(C)cc(NC(=O)c2sc3nc4n(c(=O)c3c2C)N=C(c2ccccc2)CS4)c1	Tau FP inhib inconclusive (no result: KDM4E inh)
CN(C)c1ccc(C(=O)OCC(=O)NC2CCCCCC2)cc1	KDM4E inh inconclusive
CCc1cc(C(=O)N=Nc2c(O)[nH]c3ccc([N+](=O)[O-])cc23)c2ccccc2n1	Tau fluor cs inconclusive, Tau fibril ThT 16µM
CC(C)c1ccccc1N=C1SCCN1C1CCS(=O)(=O)C1 (configuration not stated)	none
O=C(CS(=O)c1ccc(C(F)(F)F)cc1[N+](=O)[O-])Oc1ccc(Cl)cc1 (configuration not stated)	Tau fluor cs inconclusive, Tau fibril ThT 22µM, Tau FP inhib inconclusive
O=C(Nc1ccc([N+](=O)[O-])cc1Cl)c1cc(Cl)ccc1O	Tau fluor cs inconclusive, Tau fibril ThT 7.1µM
O=[N+]([O-])c1ccc2c(c1)N([O-])C1(CCCCC1)[N+]2=O	Tau fluor cs inconclusive, Tau fibril ThT 3.55µM, KDM4E inh 11.2µM, Tau FP inhib 11.2µM
CCN(C(=O)COC(=O)c1cccc(-n2cnnn2)c1)C1CCCCC1	none
COc1ccc(NC(=O)CCc2nc3cccnc3n2-c2ccccc2)c(OC)c1	none (no result: KDM4E inh)
CCCC1=C/C(=C/c2ccc(-c3ccccc3OC)o2)C(=O)O1	Tau fluor cs inconclusive, Tau fibril ThT 13µM, KDM4E inh inconclusive
COC(=O)c1cc(S(=O)(=O)NCC2CCN(Cc3cccc(F)c3)CC2)cn1C	none (no result: KDM4E inh)
CCc1ccccc1N(C)C(=O)CCc1nc(-c2ccc(C)cc2)no1	none
O=C(Cc1cccc(C(F)(F)F)c1)Nc1ccccc1	Tau FP inhib inconclusive
C/C=C\C=C/C(=O)Nc1cccc(C2=NOC3(C2)C[C@@H](C(N)=O)N(C(=O)/C=C/C=C\C)C3)c1 (some centres not stated)	Tau fibril ThT 25µM, KDM4E inh inconclusive, Tau FP inhib inconclusive
O=P1(O)Oc2c(-c3ccccc3)cc3ccccc3c2-c2c(c(-c3ccccc3)cc3ccccc23)O1	KDM4E inh inconclusive
COc1cccc(/C=N/NC(=O)CC2C(=O)NN=C2C)c1OC (configuration not stated)	KDM4E inh inconclusive
O=C(/C=C\NCC(=O)c1ccccc1)c1ccc(F)cc1	Tau fibril ThT inconclusive
Cc1cc(N)n2ncc(-c3ccccc3)c2n1	Tau fluor cs inconclusive, Tau fibril ThT inconclusive, KDM4E inh inconclusive
CN(C)CCCNc1cc(N2CCN(C3CCCCC3)CC2)c2noc3c2c1C(=O)c1ccccc1-3	Tau fluor cs inconclusive, Tau fibril ThT 3.5µM, Tau FP inhib inconclusive (no result: KDM4E inh)
CC(=O)c1ccc(N2CCN(CC(=O)Nc3cc(C)on3)CC2)cc1	none
COc1ccc(OC)c(NC(=O)Nc2cccc(OCc3cc(=O)n4cc(C)ccc4n3)c2)c1	Tau fluor cs 12.6µM[quencher], Tau fibril ThT inconclusive, Tau FP inhib inconclusive (no result: KDM4E inh)
CN1C(=O)c2ccc(S(=O)(=O)c3ccc(C(=O)O)cc3)cc2C1=O	none
COc1ccc(-c2oc(NC(=O)CSc3ncn[nH]3)c(C#N)c2-c2ccc(OC)cc2)cc1	Tau fluor cs 14µM[quencher], Tau fibril ThT inconclusive
O=C1c2ccccc2C(=O)N1CCCc1c[nH]c2ccc(Cl)cc12	Tau fluor cs 11.2µM[quencher]
O=C(Nc1cccc(Cl)c1)c1cc(N=Nc2ccc([N+](=O)[O-])cc2Cl)ccc1O	Tau fluor cs 1.1µM[quencher], Tau fibril ThT 0.89µM, Tau FP inhib 8.9µM
Fc1ccc(N=c2ssnc2Cl)c(F)c1	Tau fibril ThT 14.1µM, KDM4E inh inconclusive, Tau FP inhib inconclusive
Cc1ccc(NCc2nc3ccccc3n2C)cc1	none
O=C(COC(=O)CCc1c[nH]c2ccccc12)NC(c1ccccc1)c1ccccc1	Tau fluor cs 14µM[quencher], Tau FP inhib inconclusive
COc1cc2cc3c4c(cc(OC)c(OC)c4c2cc1OC)CCN3C	Tau fluor cs 13µM[quencher], TRb SRC2 PPI inconclusive, Tau fibril ThT 10µM, KDM4E inh inconclusive, Tau FP inhib inconclusive
CC(C)(C)N1C(=O)[C@@H]2[C@H]3C(=CC[C@H]2C1=O)C(=O)[C@H]1O[C@H]1[C@H]3O	Tau fibril ThT inconclusive, Tau FP inhib inconclusive (no result: KDM4E inh)
COc1ccccc1C1CC(=O)NC(C)=C1C(=O)OCC(C)C (configuration not stated)	none
N#C/C(=C\c1ccc(C(=O)O)cc1)c1nc2sc3c(c2c(=O)[nH]1)CCCC3	Tau fluor cs inconclusive, Tau fibril ThT 14µM
Cc1ccc(C(=O)O)cc1-c1ccc(/C=C2/NC(=O)N(c3ccccc3)C2=O)o1	Tau fibril ThT 28.2µM, KDM4E inh inconclusive
[O-]/[N+](=C\C=C\c1ccccc1)c1ccccc1	none
NC(=O)c1c(NC(=O)c2noc3c2CCCC3)sc2c1CCCC2	Tau fibril ThT 28µM, Tau FP inhib inconclusive (no result: KDM4E inh)
O=C(Nc1ccc(Cl)cc1)/C(=C/c1cccc(O)c1)c1nc2ccccc2s1	Tau fluor cs inconclusive, Tau fibril ThT 20µM, Tau FP inhib inconclusive
O=C(/C=C/c1cccs1)NC1CC1	none
Cc1ccc(-c2nc(SCC(=O)NCC3CCCO3)c(-c3ccccc3)[nH]2)cc1 (configuration not stated)	Tau fluor cs inconclusive
CCCCc1c(C)nc2c(OC)cccc2c1SCCC(=O)O	none
O=C(N/N=C/C(Cl)=C/c1ccc([N+](=O)[O-])cc1)C(=O)Nc1ccc(C(=O)O)cc1	Tau fibril ThT 3.55µM
Cc1ccc2nc(-c3ccc(NS(=O)(=O)c4ccc(F)c(F)c4)cc3)sc2c1	Tau fluor cs 10µM[quencher], Tau fibril ThT inconclusive, Tau FP inhib inconclusive
Nc1nc(-c2c[nH]c3ccccc23)cs1	Tau fluor cs 15.8µM[quencher], TexasRed fluor 35.5µM[fluorescent], Tau fibril ThT 15.8µM, KDM4E inh inconclusive, Tau FP inhib inconclusive
CCOc1ccc(NS(=O)(=O)c2ccc3[nH]c4c(c3c2)CCCCC4)cc1	Tau fluor cs 14.1µM[quencher] (no result: KDM4E inh)
CC(C)c1ccc2occ(CC(=O)Nc3cccc(C(F)(F)F)c3)c2c1	Tau fluor cs inconclusive, Tau FP inhib 17.8µM (no result: KDM4E inh)

Screening results: PubChem, National Center for Advancing Translational Sciences (NCATS)
